Our source for the binding signal values is PMC7862700, “An all-to-all approach to the identification of sequence-specific readers for epigenetic DNA modifications on cytosine”.

What all share (assay): DAPPL (digital affinity profiling via proximity ligation, sequencing); 10 mM Tris-HCl pH 7.5, 50 mM NaCl, 1 mM DTT, 4% glycerol, room temperature, 30 min; GST-TFs on glutathione beads, 16-mer random dsDNA library, 0.1% formaldehyde crosslink after washing; high values mean tight binding
Experiment [1] addresses T1, FLI1 (Homo sapiens, UniProt Q01543 1-452).
T1 sequence: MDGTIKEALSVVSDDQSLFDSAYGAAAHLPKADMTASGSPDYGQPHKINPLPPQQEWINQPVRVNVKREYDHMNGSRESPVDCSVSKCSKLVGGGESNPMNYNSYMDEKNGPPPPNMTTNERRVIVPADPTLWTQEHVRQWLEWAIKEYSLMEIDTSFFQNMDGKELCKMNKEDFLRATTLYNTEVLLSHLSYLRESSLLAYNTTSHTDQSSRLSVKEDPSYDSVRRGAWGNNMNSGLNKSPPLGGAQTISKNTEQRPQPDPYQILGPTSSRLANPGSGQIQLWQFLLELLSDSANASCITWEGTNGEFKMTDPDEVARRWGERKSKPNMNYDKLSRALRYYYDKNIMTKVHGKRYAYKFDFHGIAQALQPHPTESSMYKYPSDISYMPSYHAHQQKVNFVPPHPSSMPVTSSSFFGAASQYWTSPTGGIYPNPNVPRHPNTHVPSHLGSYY
The conditions noted are these: protein: recombinant; tags: N-terminal GST; dsDNA, one strand shown. A digest of the protocol:
(§1)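 In yeast, human transcription factors were expressed with a GST fusion, then pulled down on glutathione beads and given DNA barcodes. Pooled with a tag-only sample, they were exposed to 200 nmole of a 16-mer random double-stranded DNA library (Tris/NaCl/DTT/glycerol buffer, room temperature, 30 min), washed, crosslinked with 0.1% formaldehyde, proximity-ligated using BsaI/T4 ligase for 1 h at 37 °C, PCR-amplified and read on an Illumina NextSeq500. Each hexamer's frequency of reads for a factor, divided by the matching frequency for the tag-only sample, gives the binding signal.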

For experiment [2], the target named is T2, ELK1 (Homo sapiens, UniProt P19419 1-428).
T2 sequence: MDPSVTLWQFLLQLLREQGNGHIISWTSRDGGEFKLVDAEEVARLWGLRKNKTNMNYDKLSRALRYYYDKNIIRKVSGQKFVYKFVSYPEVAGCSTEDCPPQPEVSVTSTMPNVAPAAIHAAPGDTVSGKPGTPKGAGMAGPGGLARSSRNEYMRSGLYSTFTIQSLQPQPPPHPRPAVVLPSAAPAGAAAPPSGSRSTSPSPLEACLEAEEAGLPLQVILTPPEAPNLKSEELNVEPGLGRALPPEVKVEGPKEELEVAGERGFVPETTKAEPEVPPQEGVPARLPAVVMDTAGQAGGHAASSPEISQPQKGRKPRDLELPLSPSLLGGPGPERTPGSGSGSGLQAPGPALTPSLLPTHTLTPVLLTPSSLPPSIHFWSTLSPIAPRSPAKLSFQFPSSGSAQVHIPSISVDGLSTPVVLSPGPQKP
As to conditions: protein: recombinant; tags: N-terminal GST; dsDNA, one strand shown. A digest of the protocol: as §1

Experiment [3] has as its target T3, GABPA (Homo sapiens, UniProt Q06546 1-454).
T3 sequence: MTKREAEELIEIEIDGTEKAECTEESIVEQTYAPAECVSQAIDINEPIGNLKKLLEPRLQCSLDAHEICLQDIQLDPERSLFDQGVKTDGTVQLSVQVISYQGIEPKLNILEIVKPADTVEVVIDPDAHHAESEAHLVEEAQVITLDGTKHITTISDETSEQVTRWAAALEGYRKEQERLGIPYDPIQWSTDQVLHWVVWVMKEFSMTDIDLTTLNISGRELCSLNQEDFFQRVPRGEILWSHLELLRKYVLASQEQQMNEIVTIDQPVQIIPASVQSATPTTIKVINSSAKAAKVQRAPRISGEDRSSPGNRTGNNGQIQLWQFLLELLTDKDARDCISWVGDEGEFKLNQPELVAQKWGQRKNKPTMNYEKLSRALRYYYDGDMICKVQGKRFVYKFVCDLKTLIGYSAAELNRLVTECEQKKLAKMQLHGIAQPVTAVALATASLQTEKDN
As to conditions: protein: recombinant; tags: N-terminal GST; dsDNA, one strand shown. In a few lines:
as §1

Experiment [4] concerns the target T4, ERG (Homo sapiens, UniProt P11308 1-479).
T4 sequence: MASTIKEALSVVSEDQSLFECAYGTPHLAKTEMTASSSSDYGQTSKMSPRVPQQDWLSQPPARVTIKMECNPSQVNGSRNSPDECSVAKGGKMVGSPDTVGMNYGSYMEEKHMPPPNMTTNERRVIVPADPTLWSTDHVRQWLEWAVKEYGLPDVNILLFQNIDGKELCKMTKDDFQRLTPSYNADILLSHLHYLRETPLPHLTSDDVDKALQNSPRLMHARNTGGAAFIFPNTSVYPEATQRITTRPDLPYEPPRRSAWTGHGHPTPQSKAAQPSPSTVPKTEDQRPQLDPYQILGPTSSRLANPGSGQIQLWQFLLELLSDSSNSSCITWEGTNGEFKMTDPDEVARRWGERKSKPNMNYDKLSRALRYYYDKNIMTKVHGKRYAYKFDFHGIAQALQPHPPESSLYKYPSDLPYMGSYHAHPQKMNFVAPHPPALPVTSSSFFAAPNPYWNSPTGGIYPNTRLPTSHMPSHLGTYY
The conditions noted are these: protein: recombinant; tags: N-terminal GST; dsDNA, one strand shown. In a few lines:
as §1

Experiment [5] has as its target ELF1 (Homo sapiens, UniProt P32519 1-619). The conditions noted are these: protein: recombinant; tags: N-terminal GST; dsDNA, one strand shown. In a few lines: as §1
Experiment [6] addresses T5, EHF (Homo sapiens, UniProt Q9NZC4 1-300).
T5 sequence: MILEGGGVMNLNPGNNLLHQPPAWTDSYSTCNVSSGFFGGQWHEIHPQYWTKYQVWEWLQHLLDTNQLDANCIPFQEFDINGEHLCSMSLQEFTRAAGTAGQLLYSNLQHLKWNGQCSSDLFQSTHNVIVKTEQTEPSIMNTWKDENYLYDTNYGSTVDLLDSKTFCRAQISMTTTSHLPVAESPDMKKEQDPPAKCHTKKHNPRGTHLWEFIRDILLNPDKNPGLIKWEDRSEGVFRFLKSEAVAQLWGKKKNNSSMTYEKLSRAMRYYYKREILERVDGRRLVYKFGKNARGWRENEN
As to conditions: protein: recombinant; tags: N-terminal GST; dsDNA, one strand shown. A digest of the protocol: as §1

The target in experiment [7] is SPI1 (Homo sapiens, UniProt P17947 1-270). As to conditions: protein: recombinant; tags: N-terminal GST; dsDNA, one strand shown. In a few lines:
as §1

Experiment [8] has as its target SPIB (Homo sapiens, UniProt Q01892 1-262). As to conditions: protein: recombinant; tags: N-terminal GST; dsDNA, one strand shown. A digest of the protocol:
as §1

Experiment [9] has as its target T6, ELK3 (Homo sapiens, UniProt P41970 1-407).
T6 sequence: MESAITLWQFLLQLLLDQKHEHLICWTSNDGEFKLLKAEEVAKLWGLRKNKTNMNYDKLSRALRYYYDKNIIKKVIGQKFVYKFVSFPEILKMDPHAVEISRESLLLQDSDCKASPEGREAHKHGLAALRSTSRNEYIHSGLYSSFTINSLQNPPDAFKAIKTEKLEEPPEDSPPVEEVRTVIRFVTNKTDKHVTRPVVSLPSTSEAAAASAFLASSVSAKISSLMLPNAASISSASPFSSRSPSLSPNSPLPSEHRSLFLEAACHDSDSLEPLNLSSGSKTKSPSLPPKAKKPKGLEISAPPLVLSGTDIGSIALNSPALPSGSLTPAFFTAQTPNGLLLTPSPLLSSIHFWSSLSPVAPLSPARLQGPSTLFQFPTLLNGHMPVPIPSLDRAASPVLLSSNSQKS
As to conditions: protein: recombinant; tags: N-terminal GST; dsDNA, one strand shown. In a few lines:
as §1

For experiment [10], the target named is T7, FEV (Homo sapiens, UniProt Q99581 1-238).
T7 sequence: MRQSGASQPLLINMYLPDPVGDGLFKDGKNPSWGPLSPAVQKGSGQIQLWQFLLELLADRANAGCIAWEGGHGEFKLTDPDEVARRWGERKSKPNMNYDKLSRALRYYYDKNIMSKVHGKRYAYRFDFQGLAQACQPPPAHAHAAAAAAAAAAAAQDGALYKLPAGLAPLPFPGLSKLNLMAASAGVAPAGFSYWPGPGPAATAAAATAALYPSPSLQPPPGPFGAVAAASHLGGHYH
The conditions noted are these: protein: recombinant; tags: N-terminal GST; dsDNA, one strand shown. A digest of the protocol: as §1

Experiment [11] deals with ETV5 (Homo sapiens, UniProt P41161 1-510). The conditions noted are these: protein: recombinant; tags: N-terminal GST; dsDNA, one strand shown. In a few lines:
as §1

The target of experiment [12] is HSF1 (Homo sapiens, UniProt Q00613 1-529). The conditions noted are these: protein: recombinant; tags: N-terminal GST; chain copies: 3; dsDNA, one strand shown. In a few lines: as §1
Experiment [13] addresses T8, SPIC (Homo sapiens, UniProt Q8N5J4 1-248).
T8 sequence: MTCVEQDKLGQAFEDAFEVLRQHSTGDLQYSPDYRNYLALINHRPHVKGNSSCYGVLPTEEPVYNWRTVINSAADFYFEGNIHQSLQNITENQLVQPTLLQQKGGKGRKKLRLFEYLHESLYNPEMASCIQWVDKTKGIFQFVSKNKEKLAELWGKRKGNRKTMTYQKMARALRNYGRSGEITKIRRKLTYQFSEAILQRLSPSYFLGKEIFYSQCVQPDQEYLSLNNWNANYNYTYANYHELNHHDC
The conditions noted are these: protein: recombinant; tags: N-terminal GST; dsDNA, one strand shown. In a few lines:
as §1

Experiment [14] has as its target ELF4 (Homo sapiens, UniProt Q99607 1-663). The conditions noted are these: protein: recombinant; tags: N-terminal GST; dsDNA, one strand shown. In a few lines:
as §1

For experiment [15], the target named is T9, ELK4 (Homo sapiens, UniProt P28324-2 1-405).
T9 sequence: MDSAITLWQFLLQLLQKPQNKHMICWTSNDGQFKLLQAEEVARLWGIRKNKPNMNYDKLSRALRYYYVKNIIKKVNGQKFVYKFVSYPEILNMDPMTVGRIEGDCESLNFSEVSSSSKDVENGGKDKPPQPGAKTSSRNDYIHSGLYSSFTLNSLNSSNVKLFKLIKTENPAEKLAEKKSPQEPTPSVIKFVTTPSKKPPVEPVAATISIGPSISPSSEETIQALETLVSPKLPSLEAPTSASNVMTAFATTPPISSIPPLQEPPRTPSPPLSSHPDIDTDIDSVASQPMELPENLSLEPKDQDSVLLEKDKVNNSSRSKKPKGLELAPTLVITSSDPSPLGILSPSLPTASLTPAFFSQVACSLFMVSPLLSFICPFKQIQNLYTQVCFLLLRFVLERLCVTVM
As to conditions: protein: recombinant; tags: N-terminal GST; dsDNA, one strand shown. A digest of the protocol: as §1

Experiment [16] deals with T10, ETV2 (Homo sapiens, UniProt O00321 1-342).
T10 sequence: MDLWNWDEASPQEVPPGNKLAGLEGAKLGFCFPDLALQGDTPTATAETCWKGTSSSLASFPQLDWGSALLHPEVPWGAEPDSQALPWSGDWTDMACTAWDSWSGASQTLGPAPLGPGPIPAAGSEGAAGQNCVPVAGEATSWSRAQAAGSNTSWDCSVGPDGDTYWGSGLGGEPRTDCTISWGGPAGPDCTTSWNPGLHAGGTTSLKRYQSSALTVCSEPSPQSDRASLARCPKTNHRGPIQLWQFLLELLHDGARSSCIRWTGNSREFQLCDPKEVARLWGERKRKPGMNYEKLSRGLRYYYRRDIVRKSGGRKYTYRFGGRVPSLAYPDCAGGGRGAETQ
As to conditions: protein: recombinant; tags: N-terminal GST; dsDNA, one strand shown. A digest of the protocol: as §1

For experiment [17], the target named is T11, ELF3 (Homo sapiens, UniProt P78545 1-371).
T11 sequence: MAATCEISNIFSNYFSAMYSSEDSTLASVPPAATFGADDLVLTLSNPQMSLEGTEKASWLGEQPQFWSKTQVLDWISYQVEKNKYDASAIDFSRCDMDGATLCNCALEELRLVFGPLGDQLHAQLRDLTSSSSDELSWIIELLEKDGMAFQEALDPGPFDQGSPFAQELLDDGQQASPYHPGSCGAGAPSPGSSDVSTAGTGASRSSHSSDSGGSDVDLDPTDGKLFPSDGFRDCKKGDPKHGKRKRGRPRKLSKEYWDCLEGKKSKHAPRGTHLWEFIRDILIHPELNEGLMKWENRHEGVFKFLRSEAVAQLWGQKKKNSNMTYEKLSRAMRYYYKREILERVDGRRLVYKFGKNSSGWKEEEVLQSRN
As to conditions: protein: recombinant; tags: N-terminal GST; dsDNA, one strand shown. A digest of the protocol:
as §1

The target of experiment [18] is CRX (Homo sapiens, UniProt O43186 1-299). As to conditions: protein: recombinant; tags: N-terminal GST; dsDNA, one strand shown. In a few lines: as §1
In experiment [19] the target is ETV1 (Homo sapiens, UniProt P50549 1-477). The conditions noted are these: protein: recombinant; tags: N-terminal GST; dsDNA, one strand shown. A digest of the protocol: as §1
Sequence of ETV1 (P50549 whole entry): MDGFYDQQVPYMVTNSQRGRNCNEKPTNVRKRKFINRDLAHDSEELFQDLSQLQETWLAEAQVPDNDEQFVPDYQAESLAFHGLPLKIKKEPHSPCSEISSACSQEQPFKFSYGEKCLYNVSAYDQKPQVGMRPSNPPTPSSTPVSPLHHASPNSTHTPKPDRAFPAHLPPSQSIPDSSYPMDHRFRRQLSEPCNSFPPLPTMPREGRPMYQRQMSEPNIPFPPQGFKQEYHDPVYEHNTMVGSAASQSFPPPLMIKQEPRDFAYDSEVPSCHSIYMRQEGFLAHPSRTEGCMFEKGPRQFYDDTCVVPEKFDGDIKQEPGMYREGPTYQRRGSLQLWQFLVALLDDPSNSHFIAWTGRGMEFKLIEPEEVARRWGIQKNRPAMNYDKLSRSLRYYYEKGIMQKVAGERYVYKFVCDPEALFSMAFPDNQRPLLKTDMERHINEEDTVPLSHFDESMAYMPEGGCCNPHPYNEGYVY

Sequence of ELF4 (Q99607 whole entry): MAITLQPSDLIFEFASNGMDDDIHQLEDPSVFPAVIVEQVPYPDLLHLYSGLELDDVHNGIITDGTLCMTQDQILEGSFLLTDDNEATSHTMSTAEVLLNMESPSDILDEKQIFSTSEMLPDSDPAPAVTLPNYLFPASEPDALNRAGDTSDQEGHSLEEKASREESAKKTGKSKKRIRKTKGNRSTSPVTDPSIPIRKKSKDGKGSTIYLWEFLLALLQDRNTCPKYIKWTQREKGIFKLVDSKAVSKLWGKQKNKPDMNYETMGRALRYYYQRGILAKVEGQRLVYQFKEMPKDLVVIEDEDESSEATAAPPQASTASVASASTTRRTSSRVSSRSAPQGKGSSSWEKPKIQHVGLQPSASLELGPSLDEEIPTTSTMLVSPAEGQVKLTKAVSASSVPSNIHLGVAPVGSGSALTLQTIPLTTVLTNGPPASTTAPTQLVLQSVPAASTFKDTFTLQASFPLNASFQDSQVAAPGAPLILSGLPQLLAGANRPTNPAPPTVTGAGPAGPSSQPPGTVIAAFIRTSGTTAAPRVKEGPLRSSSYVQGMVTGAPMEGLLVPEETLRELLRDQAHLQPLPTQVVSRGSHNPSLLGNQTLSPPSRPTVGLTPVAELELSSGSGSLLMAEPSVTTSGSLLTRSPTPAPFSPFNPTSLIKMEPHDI
Sequence of CRX (O43186 whole entry): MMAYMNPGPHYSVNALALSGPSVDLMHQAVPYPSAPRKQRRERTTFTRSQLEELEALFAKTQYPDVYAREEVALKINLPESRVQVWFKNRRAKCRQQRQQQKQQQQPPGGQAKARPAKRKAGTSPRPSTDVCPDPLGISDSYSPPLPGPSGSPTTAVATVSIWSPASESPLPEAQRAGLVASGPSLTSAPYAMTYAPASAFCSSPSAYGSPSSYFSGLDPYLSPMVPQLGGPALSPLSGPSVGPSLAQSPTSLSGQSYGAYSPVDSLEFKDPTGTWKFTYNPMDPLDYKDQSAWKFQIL
Sequence of ELF1 (P32519 whole entry): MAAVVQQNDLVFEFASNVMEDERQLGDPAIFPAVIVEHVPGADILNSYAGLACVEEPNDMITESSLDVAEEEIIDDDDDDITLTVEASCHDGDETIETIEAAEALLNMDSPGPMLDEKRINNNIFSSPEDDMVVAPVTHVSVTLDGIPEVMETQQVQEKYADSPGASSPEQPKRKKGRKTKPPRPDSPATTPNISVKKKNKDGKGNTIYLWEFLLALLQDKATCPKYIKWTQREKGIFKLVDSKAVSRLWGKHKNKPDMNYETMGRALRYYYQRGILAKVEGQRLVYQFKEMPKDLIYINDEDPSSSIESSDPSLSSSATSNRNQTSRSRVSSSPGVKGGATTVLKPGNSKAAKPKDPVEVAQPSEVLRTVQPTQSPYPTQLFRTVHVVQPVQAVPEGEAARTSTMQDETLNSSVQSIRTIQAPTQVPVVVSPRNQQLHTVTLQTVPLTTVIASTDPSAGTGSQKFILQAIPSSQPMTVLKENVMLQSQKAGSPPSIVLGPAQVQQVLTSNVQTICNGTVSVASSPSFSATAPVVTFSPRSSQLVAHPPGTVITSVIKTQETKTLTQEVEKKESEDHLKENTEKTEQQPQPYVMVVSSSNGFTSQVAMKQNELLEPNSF
Sequence of SPIB (Q01892 whole entry): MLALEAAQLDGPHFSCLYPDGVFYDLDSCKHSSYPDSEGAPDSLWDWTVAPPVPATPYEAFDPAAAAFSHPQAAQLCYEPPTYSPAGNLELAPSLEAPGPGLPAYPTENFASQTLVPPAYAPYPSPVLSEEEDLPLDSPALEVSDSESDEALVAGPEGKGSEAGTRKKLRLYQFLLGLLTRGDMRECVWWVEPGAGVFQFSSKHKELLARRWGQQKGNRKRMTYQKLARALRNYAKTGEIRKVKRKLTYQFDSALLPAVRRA
Sequence of ETV5 (P41161 whole entry): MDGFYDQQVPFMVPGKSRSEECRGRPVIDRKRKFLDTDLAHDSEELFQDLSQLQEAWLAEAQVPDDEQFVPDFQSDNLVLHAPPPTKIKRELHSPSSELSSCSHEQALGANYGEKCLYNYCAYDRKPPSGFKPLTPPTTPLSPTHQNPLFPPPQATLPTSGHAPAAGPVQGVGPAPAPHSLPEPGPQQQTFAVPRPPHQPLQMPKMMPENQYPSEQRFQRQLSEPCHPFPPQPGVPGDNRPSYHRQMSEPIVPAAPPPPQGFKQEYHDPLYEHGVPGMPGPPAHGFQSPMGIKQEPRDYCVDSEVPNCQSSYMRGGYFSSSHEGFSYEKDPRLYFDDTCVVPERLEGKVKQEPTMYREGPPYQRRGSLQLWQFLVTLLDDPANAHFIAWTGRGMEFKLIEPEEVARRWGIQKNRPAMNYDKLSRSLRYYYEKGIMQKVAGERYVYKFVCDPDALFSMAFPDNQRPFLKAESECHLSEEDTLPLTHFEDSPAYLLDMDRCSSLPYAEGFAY
Sequence of HSF1 (Q00613 whole entry): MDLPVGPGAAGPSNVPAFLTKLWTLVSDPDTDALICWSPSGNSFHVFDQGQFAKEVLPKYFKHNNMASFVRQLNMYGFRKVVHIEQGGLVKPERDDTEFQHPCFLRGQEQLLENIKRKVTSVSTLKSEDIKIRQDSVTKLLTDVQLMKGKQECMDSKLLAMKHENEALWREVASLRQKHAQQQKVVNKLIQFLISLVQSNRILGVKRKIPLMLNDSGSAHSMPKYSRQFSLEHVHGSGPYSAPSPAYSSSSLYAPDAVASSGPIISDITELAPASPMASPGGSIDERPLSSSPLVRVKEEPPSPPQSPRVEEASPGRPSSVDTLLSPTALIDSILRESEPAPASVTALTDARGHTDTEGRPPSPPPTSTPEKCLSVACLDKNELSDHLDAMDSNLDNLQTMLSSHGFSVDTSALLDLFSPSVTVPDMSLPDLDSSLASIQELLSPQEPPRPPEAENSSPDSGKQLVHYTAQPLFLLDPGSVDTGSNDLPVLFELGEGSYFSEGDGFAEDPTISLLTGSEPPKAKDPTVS

Regarding ACCTAT, the binding signal in experiment [1] was 1.18 fold enrichment (6-mer frequency, TF over GST control); in experiment [2] it was 1.26 fold enrichment (6-mer frequency, TF over GST control); in experiment [3] it was 1.16 fold enrichment (6-mer frequency, TF over GST control); in experiment [4], 1.07 fold enrichment (6-mer frequency, TF over GST control); in [5] it was 1.21 fold enrichment (6-mer frequency, TF over GST control); in experiment [6], 1.21 fold enrichment (6-mer frequency, TF over GST control). Also, the binding signal was 1.17 fold enrichment (6-mer frequency, TF over GST control) in experiment [7]; 1.15 fold enrichment (6-mer frequency, TF over GST control) in experiment [8]; 1.17 fold enrichment (6-mer frequency, TF over GST control) in experiment [9]; 1.15 fold enrichment (6-mer frequency, TF over GST control) in experiment [10]; 1.14 fold enrichment (6-mer frequency, TF over GST control) in [11]; 1.05 fold enrichment (6-mer frequency, TF over GST control) in experiment [12]. Also, the binding signal is 1.11 fold enrichment (6-mer frequency, TF over GST control) in experiment [13]; 1.24 fold enrichment (6-mer frequency, TF over GST control) in experiment [14]; 1.13 fold enrichment (6-mer frequency, TF over GST control) in experiment [15]; 1.28 fold enrichment (6-mer frequency, TF over GST control) in experiment [16]; 1.24 fold enrichment (6-mer frequency, TF over GST control) in experiment [17]; 1.09 fold enrichment (6-mer frequency, TF over GST control) in experiment [18]. Besides, in experiment [19], the binding signal was 1.21 fold enrichment (6-mer frequency, TF over GST control).
